Experimental data reported in the supplement of paper PMC7411054.

Tests used:
Test in all cases: phenotypically active (imaging signature differs from DMSO and reproducible) at any of 0.3-9 uM (binary (1 = active, 0 = inactive)); higher = active
Conditions in all cases: treatment time: 24 h
A549-ACTB-RAB5A = tested on: A549-ACTB-RAB5A
Method in brief: (§1)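 Fifteen gene-edited A549, HepG2 and WPMY1 reporter lines (BFP segmentation plus GFP and RFP/FusionRed markers) were treated at 0.3, 1, 3 or 9 µM for 24 h, four wells each, then imaged live. Live-cell features per well were normalised to DMSO control wells. Deviation required ≥3 of 4 wells beyond the 95th percentile of DMSO Euclidean distances, and reproducibility required median replicate Pearson correlation above the 95th percentile of non-replicates. Phenotypic activity needed both criteria.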

A549-CANX-COX4 = tested on: A549-CANX-COX4
Method in brief: as §1

A549-GM130-SQSTM1 = tested on: A549-GM130-SQSTM1
Method in brief: as §1

A549-TP53BP1-CLTA = tested on: A549-TP53BP1-CLTA
Method in brief: as §1

A549-TUBA1B-RELA = tested on: A549-TUBA1B-RELA
Method in brief: as §1

HepG2-ACTB-RAB5A = tested on: HepG2-ACTB-RAB5A
Method in brief: as §1

HepG2-CANX-COX4 = tested on: HepG2-CANX-COX4
Method in brief: as §1

HepG2-GM130-SQSTM1 = tested on: HepG2-GM130-SQSTM1
Method in brief: as §1

HepG2-TP53BP1-CLTA = tested on: HepG2-TP53BP1-CLTA
Method in brief: as §1

HepG2-TUBA1B-RELA = tested on: HepG2-TUBA1B-RELA
Method in brief: as §1

WPMY1-ACTB-RAB5A = tested on: WPMY1-ACTB-RAB5A
Method in brief: as §1

WPMY1-CANX-COX4 = tested on: WPMY1-CANX-COX4
Method in brief: as §1

WPMY1-GM130-SQSTM1 = tested on: WPMY1-GM130-SQSTM1
Method in brief: as §1

WPMY1-TP53BP1-CLTA = tested on: WPMY1-TP53BP1-CLTA
Method in brief: as §1

WPMY1-TUBA1B-RELA = tested on: WPMY1-TUBA1B-RELA
Method in brief: as §1

Measured: phenotypically active

Cc1ncc([N+](=O)[O-])n1CCOC(=O)NC(Nc1ncccn1)C(Cl)(Cl)Cl (stereo not given) [Apcin]
inactive: A549-ACTB-RAB5A 0 | A549-CANX-COX4 0 | A549-GM130-SQSTM1 0 | A549-TP53BP1-CLTA 0 | A549-TUBA1B-RELA 0 | HepG2-ACTB-RAB5A 0 | HepG2-CANX-COX4 0 | HepG2-GM130-SQSTM1 0 | HepG2-TP53BP1-CLTA 0 | HepG2-TUBA1B-RELA 0 | WPMY1-ACTB-RAB5A 0 | WPMY1-CANX-COX4 0 | WPMY1-GM130-SQSTM1 0 | WPMY1-TP53BP1-CLTA 0 | WPMY1-TUBA1B-RELA 0

OCCn1cc(-c2cnc3nnn(Cc4ccc5ncccc5c4)c3n2)cn1
inactive: A549-ACTB-RAB5A 0 | A549-CANX-COX4 0 | A549-GM130-SQSTM1 0 | A549-TP53BP1-CLTA 0 | A549-TUBA1B-RELA 0 | HepG2-ACTB-RAB5A 0 | HepG2-CANX-COX4 0 | HepG2-GM130-SQSTM1 0 | HepG2-TP53BP1-CLTA 0 | HepG2-TUBA1B-RELA 0 | WPMY1-ACTB-RAB5A 0 | WPMY1-CANX-COX4 0 | WPMY1-GM130-SQSTM1 0 | WPMY1-TP53BP1-CLTA 0 | WPMY1-TUBA1B-RELA 0

COC(=O)C1=CO[C@@H](O[C@@H]2O[C@H](CO)[C@@H](O)[C@H](O)[C@H]2O)[C@H]2[C@@H]1C(=O)C[C@@H]2C [Verbenaline]
inactive: A549-ACTB-RAB5A 0 | A549-CANX-COX4 0 | A549-GM130-SQSTM1 0 | A549-TP53BP1-CLTA 0 | A549-TUBA1B-RELA 0 | HepG2-ACTB-RAB5A 0 | HepG2-CANX-COX4 0 | HepG2-GM130-SQSTM1 0 | HepG2-TP53BP1-CLTA 0 | HepG2-TUBA1B-RELA 0 | WPMY1-ACTB-RAB5A 0 | WPMY1-CANX-COX4 0 | WPMY1-GM130-SQSTM1 0 | WPMY1-TP53BP1-CLTA 0 | WPMY1-TUBA1B-RELA 0

COc1cc2c3cc1Oc1cc(ccc1O)C[C@@H]1c4c(cc(OC)c(O)c4Oc4ccc(cc4)C[C@@H]3N(C)CC2)CC[N+]1(C)C [(+)-Tubocurarine chloride]
inactive: A549-ACTB-RAB5A 0 | A549-CANX-COX4 0 | A549-GM130-SQSTM1 0 | A549-TP53BP1-CLTA 0 | A549-TUBA1B-RELA 0 | HepG2-ACTB-RAB5A 0 | HepG2-CANX-COX4 0 | HepG2-GM130-SQSTM1 0 | HepG2-TP53BP1-CLTA 0 | HepG2-TUBA1B-RELA 0 | WPMY1-ACTB-RAB5A 0 | WPMY1-CANX-COX4 0 | WPMY1-GM130-SQSTM1 0 | WPMY1-TP53BP1-CLTA 0 | WPMY1-TUBA1B-RELA 0

CC[C@H]1OC(=O)[C@H](C)[C@@H](O[C@H]2C[C@@](C)(OC)[C@@H](O)[C@H](C)O2)[C@H](C)[C@@H](O[C@@H]2O[C@H](C)C[C@H](N(C)C)[C@H]2O)[C@](C)(O)C[C@@H](C)C(=O)[C@H](C)[C@@H](O)[C@]1(C)O [Erythromycin]
inactive: A549-ACTB-RAB5A 0 | A549-CANX-COX4 0 | A549-GM130-SQSTM1 0 | A549-TP53BP1-CLTA 0 | A549-TUBA1B-RELA 0 | HepG2-ACTB-RAB5A 0 | HepG2-CANX-COX4 0 | HepG2-GM130-SQSTM1 0 | HepG2-TP53BP1-CLTA 0 | HepG2-TUBA1B-RELA 0 | WPMY1-ACTB-RAB5A 0 | WPMY1-CANX-COX4 0 | WPMY1-GM130-SQSTM1 0 | WPMY1-TP53BP1-CLTA 0 | WPMY1-TUBA1B-RELA 0

O=c1[nH]cnc2[nH]ncc12 [Allopurinol]
inactive: A549-ACTB-RAB5A 0 | A549-CANX-COX4 0 | A549-GM130-SQSTM1 0 | A549-TP53BP1-CLTA 0 | A549-TUBA1B-RELA 0 | HepG2-ACTB-RAB5A 0 | HepG2-CANX-COX4 0 | HepG2-GM130-SQSTM1 0 | HepG2-TP53BP1-CLTA 0 | HepG2-TUBA1B-RELA 0 | WPMY1-ACTB-RAB5A 0 | WPMY1-CANX-COX4 0 | WPMY1-GM130-SQSTM1 0 | WPMY1-TP53BP1-CLTA 0 | WPMY1-TUBA1B-RELA 0

CC(=O)O[C@H]1C[C@@H]2CC[C@@H]3[C@H](CC[C@@]4(C)[C@H]3C[C@H]([N+]3(C)CCCCC3)[C@@H]4OC(C)=O)[C@@]2(C)C[C@@H]1N1CCCCC1 [vecuronium]
inactive: A549-ACTB-RAB5A 0 | A549-CANX-COX4 0 | A549-GM130-SQSTM1 0 | A549-TP53BP1-CLTA 0 | A549-TUBA1B-RELA 0 | HepG2-ACTB-RAB5A 0 | HepG2-CANX-COX4 0 | HepG2-GM130-SQSTM1 0 | HepG2-TP53BP1-CLTA 0 | HepG2-TUBA1B-RELA 0 | WPMY1-ACTB-RAB5A 0 | WPMY1-CANX-COX4 0 | WPMY1-GM130-SQSTM1 0 | WPMY1-TP53BP1-CLTA 0 | WPMY1-TUBA1B-RELA 0

CC1CCC(C(C)C)C(O)C1 [L-menthol]
inactive: A549-ACTB-RAB5A 0 | A549-CANX-COX4 0 | A549-GM130-SQSTM1 0 | A549-TP53BP1-CLTA 0 | A549-TUBA1B-RELA 0 | HepG2-ACTB-RAB5A 0 | HepG2-CANX-COX4 0 | HepG2-GM130-SQSTM1 0 | HepG2-TP53BP1-CLTA 0 | HepG2-TUBA1B-RELA 0 | WPMY1-ACTB-RAB5A 0 | WPMY1-CANX-COX4 0 | WPMY1-GM130-SQSTM1 0 | WPMY1-TP53BP1-CLTA 0 | WPMY1-TUBA1B-RELA 0

NC(=O)c1ncn([C@@H]2O[C@H](CO)[C@@H](O)[C@H]2O)c1N
inactive: A549-ACTB-RAB5A 0 | A549-CANX-COX4 0 | A549-GM130-SQSTM1 0 | A549-TP53BP1-CLTA 0 | A549-TUBA1B-RELA 0 | HepG2-ACTB-RAB5A 0 | HepG2-CANX-COX4 0 | HepG2-GM130-SQSTM1 0 | HepG2-TP53BP1-CLTA 0 | HepG2-TUBA1B-RELA 0 | WPMY1-ACTB-RAB5A 0 | WPMY1-CANX-COX4 0 | WPMY1-GM130-SQSTM1 0 | WPMY1-TP53BP1-CLTA 0 | WPMY1-TUBA1B-RELA 0

CC(COc1ccccc1)N(CCCl)Cc1ccccc1 (stereo not given) [phenoxybenzamine]
inactive: A549-ACTB-RAB5A 0 | A549-CANX-COX4 0 | A549-GM130-SQSTM1 0 | A549-TP53BP1-CLTA 0 | A549-TUBA1B-RELA 0 | HepG2-ACTB-RAB5A 0 | HepG2-CANX-COX4 0 | HepG2-GM130-SQSTM1 0 | HepG2-TP53BP1-CLTA 0 | HepG2-TUBA1B-RELA 0 | WPMY1-ACTB-RAB5A 0 | WPMY1-CANX-COX4 0 | WPMY1-GM130-SQSTM1 0 | WPMY1-TP53BP1-CLTA 0 | WPMY1-TUBA1B-RELA 0

CN1C(=O)CC[C@H]1c1cccnc1 [(-)-Cotinine]
inactive: A549-ACTB-RAB5A 0 | A549-CANX-COX4 0 | A549-GM130-SQSTM1 0 | A549-TP53BP1-CLTA 0 | A549-TUBA1B-RELA 0 | HepG2-ACTB-RAB5A 0 | HepG2-CANX-COX4 0 | HepG2-GM130-SQSTM1 0 | HepG2-TP53BP1-CLTA 0 | HepG2-TUBA1B-RELA 0 | WPMY1-ACTB-RAB5A 0 | WPMY1-CANX-COX4 0 | WPMY1-GM130-SQSTM1 0 | WPMY1-TP53BP1-CLTA 0 | WPMY1-TUBA1B-RELA 0
